The text below walks through data of PubChem BioAssay (EPA / NIEHS).

Values joined by “and” are separate entries in the source; they are usually repeats but may differ in a detail not shown here. Equal entries are not always repeated. More than one record can exist for a structure, and the calls need not agree. Active and inactive are the calls of the source. The calls were made as follows: active = hit-call score of the fitted dose curve at least 0.9, where 1 is the maximum; inactive = score below 0.9.

Sequence of Tumor necrosis factor (Homo sapiens) (P01375 whole entry, looked up): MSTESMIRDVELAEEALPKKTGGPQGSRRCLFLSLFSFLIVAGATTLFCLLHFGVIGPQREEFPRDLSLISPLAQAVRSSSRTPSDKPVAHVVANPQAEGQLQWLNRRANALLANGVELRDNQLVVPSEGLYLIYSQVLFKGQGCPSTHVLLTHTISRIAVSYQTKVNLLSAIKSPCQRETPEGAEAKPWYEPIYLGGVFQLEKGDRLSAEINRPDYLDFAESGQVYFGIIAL

Read-out in the experiment: Tumor necrosis factor (Homo sapiens) (UniProt P01375)
Put plainly: BSK_BT_xTNFa: BioMAP Diversity Plus: BT Assay for Tumor necrosis factor alpha (TNF-alpha) Biomarker Activity (AID 2284230). Particulars: primary human B cells with PBMC. The protocol: BSK_BT is a cell-based, multiplexed-readout assay that uses B cell and peripheral blood mononuclear cells, a human vascular primary cell co-culture, with measurements taken at 24 hours after chemical dosing in a microplate: 96-well plate.BSK_BT_xTNFa is an assay component of the BSK_BT assay. It measures secreted TNF-alpha related to regulation of gene expression using LumineX xMAP technology.Data from the assay component BSK_BT_xTNFa was analyzed at the endpoint, BSK_BT_xTNFa, in the positive analysis fitting direction relative to DMSO as the negative control and baseline of activity. Using a type of cytokine quantitation reporter, gain or loss-of-signal activity can be used to understand protein changes. To generalize the intended target to other relatable targets, this assay endpoint is annotated to the 'cytokine' intended target family, where the subfamily is 'inflammatory factor'.
The levels of cell surface (or secreted, indicated by the prefix "s") biomarker endpoints were measured by ELISA. Overt cytotoxicity to cells in confluent adherent cultures (all systems other than the BT system) was assessed by measuring total protein levels using sulforhodamine B (SRB) staining in parallel cultures at the time of biomarker measurements, indicated as SRB endpoints. For proliferation assays for adherent cell types, individual cell types are cultured at sub-confluence and relative cell numbers quantified by SRB staining at time points optimized for each system (48 h: 3C and CASM3C systems; 72 h: BT and HDF3CGF systems; 96 h: SAg system). SRB was performed by staining cells with 0.1% SRB after fixation with 10% TCA and reading wells at 560 nm.Viability and proliferation of PBMC (T cells) was quantified by Alamar Blue reduction for the SAg and BT systems. For PBMC viability (referred to as PBMC Cytotoxicity within the assay endpoint names), cells were plated (75,000/well in a 96-well plate) and then chemical samples added for 1 h before addition of activators, SEB and TSST-1 (20 ng/mL final concentration each). Cells were incubated for 90 h. Then, Alamar Blue (20 uL/well) (Invitrogen, Cat DAL1100) was added for 6 h, and the plates were read with a fluorescence microplate reader at 546/580 nm (excitation/emission). For PBMC proliferation, cells were plated and activated as above but incubated for only 16 h prior to addition of Alamar Blue. Plates were read after 6 h.
On to `CN(CCO)S(=O)(=O)C(F)(F)C(F)(F)C(F)(F)C(F)(F)C(F)(F)C(F)(F)C(F)(F)C(F)(F)F`, for which the result was inactive.

For orientation: AC50 means the midpoint of the concentration-response curve, whichever way the signal moves. In the case of `CN(C)c1ccc(C(=C2C=CC(=[N+](C)C)C=C2)c2ccccc2)cc1`, the AC50 was 0.805 µM (active).

As for `C=CC(=O)OCCC(F)(F)C(F)(F)C(F)(F)C(F)(F)C(F)(F)C(F)(F)C(F)(F)C(F)(F)F`, the result was inactive.

`O=C(O)CCC(F)(F)C(F)(F)C(F)(F)C(F)(F)C(F)(F)F`: the result was inactive.

Turning to `Clc1ccc(Nc2nnc(Cc3ccncc3)c3ccccc23)cc1`, the outcome was inactive.

For `O=C1OC2(c3ccccc31)c1cc(I)c(O)c(I)c1Oc1c2cc(I)c(O)c1I`, the result was inactive.

On to `Oc1cc2ccccc2cc1O`, for which the outcome was inactive.

Turning to `Cc1ccc(C(=O)c2ccccc2)cc1`, the result was inactive.

As for `COc1cccc(O)c1`, the outcome was inactive.

As to `O=P(O)(O)CCC(F)(F)C(F)(F)C(F)(F)C(F)(F)C(F)(F)C(F)(F)C(F)(F)C(F)(F)F`, the outcome was inactive and the AC50 is 30 µM (active).

As to `C=CC(C)(CCC=C(C)C)OC(C)=O` (stereo not given), the outcome was inactive.

Turning to `O=C(O)CCC(F)(F)C(F)(F)C(F)(F)C(F)(F)C(F)(F)C(F)(F)F`, the AC50 was 36.5 µM (active) and the outcome was inactive.

In the case of `OCCN1CN(CCO)CN(CCO)C1`, the AC50 is 34.1 µM (active).

With `Cc1cccc2c1ccc1ccccc12`, the outcome was inactive.

In the case of `C=CC(=C)CC/C=C(\C)CCC=C(C)C`, the result was inactive.

For the compound `O=P(O)(O)CCC(F)(F)C(F)(F)C(F)(F)C(F)(F)C(F)(F)C(F)(F)F`, the result was inactive.

Regarding `COCN(COC)c1nc(N(COC)COC)nc(N(COC)COC)n1`, the outcome was inactive.

`CC1=NN(c2ccccc2)C(=O)C1`: the outcome was inactive.

Take `C=COC(=O)C(C)(C)CCCCCC`: the result was inactive.

`COC1=CC(=O)C[C@@H](C)[C@]12Oc1c(Cl)c(OC)cc(OC)c1C2=O`: the AC50 is 20 µM (active).

With `CCCCC(CC)C(=O)OCCOCCOCCOCCOC(=O)C(CC)CCCC` (stereo not given), the AC50 was 0.016 µM (active).

For `CC[N+](CC)(CC)Cc1ccccc1`, the result was inactive.

For `OCC(F)(F)C(F)(F)C(F)(F)C(F)(F)C(F)(F)C(F)(F)C(F)(F)C(F)(F)C(F)(F)C(F)(F)C(F)(F)F`, the result was inactive.

With `O=S(=O)(O)C(F)(F)C(F)(F)C(F)(F)C(F)(F)C(F)(F)C(F)(F)C(F)(F)C(F)(F)C(F)(F)C(F)(F)F`, the result was inactive.

For the compound `O=C(O)C(F)(F)OC(F)(F)C(F)(F)OC(F)(F)C(F)(F)OC(F)(F)C(F)(F)C(F)(F)C(F)(F)F`, the AC50 was 48.6 µM (active) and 53.5 µM (active).

In the case of `C[C@]12CC[C@@H]3c4ccc(O)cc4CC[C@H]3[C@@H]1C[C@@H](O)[C@@H]2O`, the outcome was inactive.

For `CCCCCCCCCCCCCCCCCC[N+](C)(C)Cc1ccccc1`, the AC50 was 3.16 µM (active).

On to `CCOC(=O)CN[C@@H](C(=O)N1CC[C@H]1C(=O)NCc1ccc(/C(N)=N/O)cc1)C1CCCCC1`, for which the outcome was inactive.

With `CC(C)(C)c1ccc(O)c(O)c1`, the AC50 is 31.5 µM (active).

Regarding `COc1cc(OC)nc(NC(=O)NS(=O)(=O)Nc2ccccc2C(=O)N(C)C)n1`, the outcome was inactive.

Consider `O=C(NO)c1ccccc1`, for which the AC50 was 19.2 µM (active).

Consider `CN(Cc1cnc2nc(N)nc(N)c2n1)c1ccc(C(=O)N[C@@H](CCC(=O)O)C(=O)O)cc1`, for which the result was inactive.

For the compound `Cc1ccc(N=Nc2c(O)ccc3ccccc23)c(C)c1`, the result was inactive.

Regarding `O=C(CC(=O)C(F)(F)C(F)(F)C(F)(F)F)c1cccs1`, the AC50 is 35.6 µM (active) and 39.6 µM (active).

With `O=C1c2ccc(O)c(O)c2C(=O)c2c(O)ccc(O)c21`, the result was inactive.

Consider `NC(=NCCCCCCN=C(N)/N=C(\N)Nc1ccc(Cl)cc1)/N=C(\N)Nc1ccc(Cl)cc1`, for which the AC50 was 8.79 µM (active).

Take `CCCCCc1ccc(O)cc1`: the outcome was inactive.

With `O=C(NCc1ncc(C(F)(F)F)cc1Cl)c1c(Cl)cccc1Cl`, the AC50 was 20 µM (active).
